Hits are enriched below; roughly 19% of the tested compounds scored in any of these assays.
IL-1B inflam inh: blocks inflammasome-driven IL-1 beta release | THP-1 LPS/ATP IL-1B secretion, AlphaLISA, 16 h; active compounds read low | AID 743279 | actives 4.7% (n = 360,000) | activity change, % at 57.5 µM; in the data active = activity change below about -50%; inconclusive = mostly about -30% to -49%
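Secreted IL-1B measured by AlphaLISA bead assay after 16 h compound exposure of THP-1 cells; compounds (final up to 57.5 uM) added 1 h before LPS (250 ng/mL) and ATP (1.25 mM) stimulation; lower signal means less secretion.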
ELG1 DNA repair: blocks ELG1-dependent DNA repair in HEK293T cells. AID 504467. actives 2.3% (n = 330,000). HEK293T ELG1-luciferase reporter, luminescence, 16 h; DNA damage induced by 5-fluorouridine. Potency, µM (series often up to 46.1 µM), inactives show top-dose activity change, negative = inhibition, most hits filed as inhibitors; note: potency is the fitted concentration of half-maximal effect; nearly all actives have a fitted effect of over 55% in size
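Overnight (16 hr) co-exposure of 2,000 cells/well to 5-fluorouridine and compound at 37 °C preceded detection. Luciferase was quantified via ONE-Glo luminescence; loss of signal denotes inhibition.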
Giardia killer: kills Giardia lamblia | Giardia lamblia trophozoite viability | activity change, % at 7.66 µM, hits read low | AID 540267 | actives 0.15% (n = 340,000); in the data active = activity change below about -80%; inconclusive = between about -30% and that limit;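 note: parasites exposed to compound for two days anaerobically before the ATP read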
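Trophozoites 100 cells/well + cpd; 48 hrs, 37 deg C, anaerobic. ATPLite 1-Step added, 15-30 min RT, luminescence read (ATP-based viability).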
TDP1 block: blocks human tyrosyl-DNA phosphodiesterase 1; Q9NUW8; recombinant TDP1, AlphaScreen DNA substrate cleavage; Potency, µM (series often up to 130 µM), for the others: top-dose activity change, negative = inhibition, most hits filed as inhibitors; actives 0.28% (n = 350,000); note: potency is the fitted concentration of half-maximal effect; nearly all actives have a fitted effect of over 40% in size
Target sequence (Q9NUW8 whole entry, looked up): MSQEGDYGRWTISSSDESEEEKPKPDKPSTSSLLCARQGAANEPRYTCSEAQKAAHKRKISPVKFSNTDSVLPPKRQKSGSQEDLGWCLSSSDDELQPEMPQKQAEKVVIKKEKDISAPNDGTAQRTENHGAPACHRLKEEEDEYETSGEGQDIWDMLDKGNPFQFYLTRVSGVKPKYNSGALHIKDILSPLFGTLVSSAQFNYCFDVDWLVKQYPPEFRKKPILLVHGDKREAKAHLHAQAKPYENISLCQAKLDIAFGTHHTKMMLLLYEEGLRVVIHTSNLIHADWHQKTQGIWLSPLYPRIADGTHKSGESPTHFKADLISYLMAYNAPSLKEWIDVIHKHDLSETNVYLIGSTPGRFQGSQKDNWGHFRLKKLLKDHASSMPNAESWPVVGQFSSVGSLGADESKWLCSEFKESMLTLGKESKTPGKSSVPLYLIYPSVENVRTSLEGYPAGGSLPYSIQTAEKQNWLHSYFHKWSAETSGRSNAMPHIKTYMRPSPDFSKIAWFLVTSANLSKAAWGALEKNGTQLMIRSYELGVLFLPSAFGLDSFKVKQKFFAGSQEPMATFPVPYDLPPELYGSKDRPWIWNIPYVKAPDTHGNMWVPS
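Recombinant E. coli-expressed Tdp1 (1 nM) preincubated with compound 15 min at RT, then 5'-biotin/3'-phosphotyrosine-FITC DNA substrate (15 nM) added for 5 min. AlphaScreen beads (10 ug/ml) added, 10 min RT; tyrosine-FITC cleavage read as signal loss.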
DT40 TDP1 CPT: DT40-hTDP1 cell growth loss with CPT. chicken DT40 Tdp1-/-;hTDP1 cells + 20 nM CPT, ATP luminescence, 48 h. Potency, µM (series often up to 46.2 µM), inactives show at the top dose activity change, negative = growth inhibition, usual class: inhibitors. actives 12% (n = 420,000). AID 686979; note: potency is the fitted concentration of half-maximal effect; nearly all actives have a fitted effect of over 55% in size
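Chicken DT40 Tdp1-/- cells stably complemented with human TDP1 were seeded at 400 cells/well in medium containing 20 nM camptothecin, exposed to pin-transferred compounds, and grown at 37 °C for at least 48 hr. Viability was read as ATP luminescence.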
DT40 TDP1 no CPT: qHTS for Inhibitors of human tyrosyl-DNA phosphodiesterase 1 (TDP1): qHTS in cells in absence of CPT | actives 15% (n = 420,000) | Potency, µM (doses to about 46.2 µM), for the others: at the top dose activity change, negative = growth inhibition, usual class: inhibitors | DT40 Tdp1-/- hTDP1 cells, no CPT, ATP luminescence, 48 h; note: potency is the fitted concentration of half-maximal effect; nearly all actives have a fitted effect of over 55% in size
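Camptothecin absent (DMSO only). Human TDP1-complemented DT40 knockout cells, 400 cells/well, 37 °C for minimum 48 hr; ATP measured via CellTiter-Glo, 30 min dark incubation, luminescence.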
Starred values were filed as active, the others as inactive; i = inactive; ? = inconclusive; nt = not tested or not shown; [ ] = dose if it differs, or a comment. Unless noted, calls come from the whole dose curve; as a rule, active = well fitted curve in the direction sought with a large enough effect; inconclusive = small, poorly fitted or top-dose-only effect, or another doubt; inactive = no such curve, though single readings can be large; an effect the other way counts as inactive or inconclusive. % is set by controls: 0 for no effect and ±100 for the full control effect.

SMILES	IL-1B inflam inh	ELG1 DNA repair	Giardia killer	TDP1 block	DT40 TDP1 CPT	DT40 TDP1 no CPT
O=C(CSc1cn(CC(=O)N2CCCCCC2)c2ccccc12)NCC1CCCO1 (stereo unspecified)	2.7	-8.9%	-3.3	0.0%	-2.3%	2.3%
Cc1cc(C)cc(N(CCC(=O)O)S(=O)(=O)c2ccc(Cl)cc2)c1	18.3	8.2%	-8.8	4.2%	4.2%	10.4%
Cc1c(/C=N/NC(=O)c2cccnc2)c2ccccn2c1C(=O)c1ccc(F)cc1	nt	18.4µM*	nt	5.6%	nt	nt
CC(C)N(Cc1nc(-c2ccccc2)no1)C(=O)c1ccc(Br)o1	-21.8	?	-9.2	-1.1%	-20.0%	16.4µM*
O=C(CSc1ncc2c(n1)-c1ccccc1N(Cc1ccccc1)S2(=O)=O)Nc1ccccc1	nt	nt	nt	2.6%	1.9%	3.2%
COc1cccc(/C=N\NC(=O)c2ccc(Cn3cc(Br)c([N+](=O)[O-])n3)o2)c1O	167.4	?	-1.6	0.0%	?	3.26µM*
Cc1cc(C)c(S(=O)(=O)Nc2ccccc2-c2ccccc2)c(C)c1	i	-4.2%	8.8	1.8%	?	20.6µM*
CN(CCCNC(=O)CCC(=O)N1CCOc2ccc(Cl)cc21)Cc1ccccc1	?	9.1%	-1.8	nt	?	?
CC(=O)N1C[C@H]2CON(C)[C@H]2C[C@H]1c1ccc(-c2ccc(C#N)cc2)cc1	21.9	nt	nt	nt	?	?
COc1ccc(CNS(=O)(=O)c2ccc3c(c2)CCN3C(=O)C2CCC2)cc1	14.6	13.5%	7.5	0.5%	?	?
COc1ccc(NC(=O)C(c2ccc(C(F)(F)F)cc2)n2c(=O)c(-c3cc4ccccc4[nH]3)nc3ccccc32)cc1 (stereo unspecified)	140.6	nt	nt	nt	18.4µM*	?
CCOC(=O)[C@]12CCC=C1N(Cc1ccc(Cl)cc1Cl)C(=O)[C@H](CC(=O)N1CCCC1)C2	-19.0	nt	nt	nt	16.4µM*	14.6µM*
COc1ccc(S(=O)(=O)Nc2ccc3ccccc3c2)cc1C	9.2	?	-2.8	0.7%	9.2µM*	?
CCOC(=O)C1=C(C)NC(=O)NC1c1cn(-c2ccccc2)nc1-c1ccc(OC(C)C)cc1 (stereo unspecified)	nt	nt	nt	nt	?	16.4µM*
Cc1cc(C)c(OCC(=O)OCC(=O)NCC2CCCCC2)c(C)c1	-3.5	12.5%	5.6	3.0%	1.4%	-7.6%
COc1ccccc1N1CCN(C(=O)c2cc3c(=O)n(Cc4cccnc4)ccc3nc2C)CC1	nt	nt	nt	5.8%	-0.6%	-6.4%
Cc1ccccc1N(C(=O)Cn1nnc(-c2ccc(F)cc2)n1)C(C(=O)NC(C)(C)C)c1ccncc1 (stereo unspecified)	-57.1*	-2.6%	25.1	5.6%	0.5%	-59.5%
CN(CCc1ccccc1)C1CCCN(S(=O)(=O)c2cccc(F)c2)C1 (stereo unspecified)	-3.9	0.2%	5.2	nt	-1.8%	?
CC(=NNS(=O)(=O)c1cccc([N+](=O)[O-])c1)c1ccc(-n2ccnc2)cc1	20.4	1.6%	-6.6	0.0%	-18.0%	?
CCC(=O)Nc1cccc(-c2cnc3ccccc3n2)c1	30.2	?	-17.3	3.6%	?	?
COc1cc(OC)cc(C(=O)N[C@H](C(=O)OCC(=O)Nc2ccc(C(C)C)cc2)C(C)C)c1	18.3	1.0%	-6.9	2.7%	12.0%	-4.7%
c1ccc2c(CSCCc3ccncc3)cccc2c1	17.3	-0.7%	6.9	0.0%	23.1µM*	20.6µM*
FC(F)(Cl)c1nnc2ccc(Sc3ccccn3)nn12	1.8	?	-14.7	3.6%	?	-31.6%
COc1ccc(S(=O)(=O)Nc2ccc(S(=O)(=O)N3CCCCC3)cc2)cc1C	9.8	-2.5%	-15.6	2.9%	0.2%	-10.9%
COc1ccc(N2CCN(CC(=O)Nc3ccccc3C(=O)NC(C)c3ccccc3)CC2)cc1 (stereo unspecified)	-28.2	nt	nt	nt	?	20.6µM*
SMILES	IL-1B inflam inh	ELG1 DNA repair	Giardia killer	TDP1 block	DT40 TDP1 CPT	DT40 TDP1 no CPT
Cc1ccc(F)cc1C(=O)N1CCCC(c2cc(C(=O)NCc3ccccc3)no2)C1 (stereo unspecified)	-7.9	nt	nt	nt	?	?
CCCN(CCC)CC(O)Cn1cc(/C=C/C(=O)c2ccc(OCC)cc2)c2ccccc21 (stereo unspecified)	nt	nt	nt	7.6%	5.8µM*	5.17µM*
O=C(NCc1ccccc1)C(c1ccc(C(F)(F)F)cc1)n1c(=O)c(-c2cc3ccccc3[nH]2)nc2ccccc21 (stereo unspecified)	75.0	nt	nt	nt	?	14.6µM*
COc1ccccc1C(=O)Nc1cccc(C(=O)OCc2cc(=O)n3nc(C4CC4)sc3n2)c1	nt	nt	nt	3.8%	0.0%	?
Cc1c(/C=C/C(=O)c2cccs2)cnn1C	-22.9	?	4.5	0.0%	16.4µM*	?
Cc1ccc(C(=O)N/C(=C\c2ccccc2F)c2nc(=S)[nH][nH]2)cc1	-0.6	?	18.5	5.8%	20.6µM*	?
COc1cc(C=C2Cc3ccccc3C2=O)cc(OC)c1OC	17.1	nt	nt	nt	16.4µM*	8.2µM*
O=C(C1CCCN(S(=O)(=O)c2cc(Cl)ccc2Cl)C1)N1CCOCC1 (stereo unspecified)	19.3	-3.4%	10.2	4.3%[56.1 µM]	-4.9%	2.4%
O=C(c1ccco1)N1CCCC(c2nc3c(nnn3Cc3cccc(Cl)c3)c(=O)[nH]2)C1 (stereo unspecified)	?	12.8%	-6.6	11.4%	?	-26.5%
COc1ccc2c(c1)sc1ncc(C(=O)NCc3cccc(Cl)c3)c(=O)n12	nt	nt	nt	2.9%	-3.5%	-15.8%
CCCCCc1ccnc(CC(=O)c2ccc(OC)cc2)c1	-19.3	nt	4.8	nt	8.2µM*	8.2µM*
COc1cc2cnc(-c3ccccc3)c(-c3cc(OC)c(OC)c(OC)c3)c2cc1OC	-50.8*	9.2µM*	6.7	3.3%	?	13µM*
O=c1n(Cc2cccc(F)c2)c2ccccc2c2nc(-c3ccccc3)nn12	nt	nt	nt	-1.3%	?	18.4µM*
NS(=O)(=O)c1ccc(CCNC(=O)c2cccc(S(=O)(=O)N3CCCC3)c2)cc1	27.6	0.8%	1.9	-5.5%	7.3%	-6.1%
COc1cccc(Nc2ncc3nc(C)c(=O)n(C4CC4)c3n2)c1	nt	nt	nt	nt	-11.9%	?
COc1ccc(C(NC(=O)C2CCN(CCOc3ccc(Cl)cc3Cl)CC2)c2ccccn2)cc1 (stereo unspecified)	-56.4*	nt	nt	nt	?	23.1µM*

Screening data: PubChem BioAssay, National Center for Advancing Translational Sciences (NCATS)
